# Source: PubChem BioAssay (EPA / NIEHS)
# Calls of active or inactive are those of the source. How the source made its calls: active means hit-call score of the fitted dose curve at least 0.9, where 1 is the maximum; inactive means score below 0.9.
# Assays:
# Conditions in all cases: mRNA level, 48 h; actives raise or lower the signal
# [1] = read-out: ABC Transporter (ABCC3), ABCC3 (gene 8714); assay: LTEA_HepaRG_ABCC3: Life Technologies and Expression Analysis (LTEA) Assay for ABC Transporter (ABCC3) using HepaRG (AID 2283462)
# How it was run: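 qRT-PCR read-out of ABCC3 transcript, normalized to three housekeeping genes (ACTB, GAPDH, POLR2A), after 48 h chemical exposure of human HepaRG cells. Eight half-log concentrations, highest 100 uM, in 0.5% DMSO; gain or loss fitted relative to DMSO baseline.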
# [2] = read-out: ABC Transporter (ABCB11), ABCB11 (gene 8647); assay: LTEA_HepaRG_ABCB11: Life Technologies and Expression Analysis (LTEA) Assay for ABC Transporter (ABCB11) using HepaRG (AID 2283463)
# How it was run: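 Using HepaRG cultures held in 0.5% DMSO, chemicals were tested at half-log dilutions from 100 uM for 48 h. Induction or suppression of ABCB11 mRNA, normalized to ACTB, GAPDH and POLR2A, was fitted bidirectionally against vehicle.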
# [3] = read-out: ABC Transporter (ABCC2), ABCC2 (gene 1244); assay: LTEA_HepaRG_ABCC2: Life Technologies and Expression Analysis (LTEA) Assay for ABC Transporter (ABCC2) using HepaRG (AID 2283464)
# How it was run: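 qRT-PCR (TaqMan, Fluidigm array) read-out of ABCC2 mRNA, normalized to three housekeeping genes. Differentiated HepaRG cells were treated 48 h in serum-free induction medium with 8-point half-log series from 100 uM in 0.5% DMSO; curves fitted bidirectionally relative to DMSO.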
# [4] = read-out: Broad substrate specificity ATP-binding cassette transporter ABCG2 (Homo sapiens) (UniProt Q9UNQ0); assay: LTEA_HepaRG_ABCG2: Life Technologies and Expression Analysis (LTEA) Assay for ABC Transporter (ABCG2) using HepaRG (AID 2283465)
# How it was run: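 Gene expression of ABCG2 in HepaRG liver cells is quantified by qRT-PCR following 48 h exposure across an eight-point series topping at 100 uM. Values come from bidirectional fitting relative to DMSO vehicle.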
# [5] = read-out: ATP-citrate lyase (ACLY), ACLY (gene 47); assay: LTEA_HepaRG_ACLY: Life Technologies and Expression Analysis (LTEA) Assay for ATP-citrate lyase (ACLY) using HepaRG (AID 2283466)
# How it was run: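 ACLY expression changes in human HepaRG liver cells are quantified by qRT-PCR after 48 h exposure to test chemicals (maximum 100 uM, half-log steps). Values are fitted in both directions relative to 0.5% DMSO vehicle.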
# [6] = read-out: Alkaline Phosphatase, Placental (ALPP) gene, ALPP (gene 250); assay: LTEA_HepaRG_ALPP: Life Technologies and Expression Analysis (LTEA) Assay for Alkaline Phosphatase, Placental (ALPP) gene using HepaRG (AID 2283468);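 on AC50: differentiated human HepaRG liver cells in serum-free induction medium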
# How it was run: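 qRT-PCR readout of ALPP mRNA (Fluidigm TaqMan), normalized to ACTB/GAPDH/POLR2A, after 48 h chemical exposure of HepaRG cells; 8-point half-log series, top 100 uM, 0.5% DMSO vehicle. Bidirectional curve fit versus DMSO baseline.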
# [7] = read-out: Bcl-2 (BAD) gene, BAD (gene 572); assay: LTEA_HepaRG_BAD: Life Technologies and Expression Analysis (LTEA) Assay for Bcl-2 (BAD) gene using HepaRG (AID 2283469)
# How it was run: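 Activity values reflect up- or down-regulation of BAD mRNA in human HepaRG hepatic cells treated 48 h in serum-free medium, with eight-point half-log dosing capped at 100 uM and 0.5% DMSO vehicle.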
# [8] = read-out: Bcl-2 (BAX) gene, BAX (gene 581); assay: LTEA_HepaRG_BAX: Life Technologies and Expression Analysis (LTEA) Assay for Bcl-2 (BAX) gene using HepaRG (AID 2283470)
# How it was run: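 qRT-PCR read-out of BAX mRNA, normalized to three housekeeping genes, after 48 h chemical exposure of human HepaRG cells in serum-free induction medium; eight-point half-log series, top 100 uM, 0.5% DMSO vehicle; bidirectional fit versus DMSO.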
# [9] = read-out: adenosine kinase (ADK) gene, ADK (gene 132); assay: LTEA_HepaRG_ADK: Life Technologies and Expression Analysis (LTEA) Assay for adenosine kinase (ADK) gene using HepaRG (AID 2283471)
# How it was run: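 HepaRG (human liver), 48 h chemical exposure, 8-pt half-log series, top 100 uM, 0.5% DMSO vehicle. Readout: ADK mRNA by qRT-PCR vs housekeeping genes; bidirectional curve fit relative to DMSO baseline.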
# BCL2L11 (gene 10018) = assay: LTEA_HepaRG_BCL2L11: Life Technologies and Expression Analysis (LTEA) Assay for Bcl-2 (BCL2L11) gene using HepaRG (AID 2283473)
# How it was run: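 HepaRG, 48 h exposure, 8-pt half-log series from 100 uM in 0.5% DMSO, duplicates; qRT-PCR (Fluidigm TaqMan) for BCL2L11, housekeeping-normalized; bidirectional curve fit relative to DMSO baseline.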
# [10] = read-out: Apolipoprotein A-V (APOA5) gene, APOA5 (gene 116519); assay: LTEA_HepaRG_APOA5: Life Technologies and Expression Analysis (LTEA) Assay for Apolipoprotein A-V (APOA5) gene using HepaRG (AID 2283474)
# How it was run: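 HepaRG, 48 h chemical exposure in serum-free induction medium, 8-pt half-log series (top 100 uM), 0.5% DMSO vehicle, duplicates. Readout: APOA5 mRNA by qRT-PCR, housekeeping-normalized; bidirectional fit vs DMSO baseline.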
# [11] = read-out: Apoptosis regulator Bcl-2 (Homo sapiens) (UniProt P10415); assay: LTEA_HepaRG_BCL2: Life Technologies and Expression Analysis (LTEA) Assay for Bcl-2 gene using HepaRG (AID 2283475)
# How it was run: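 qRT-PCR read-out (Fluidigm TaqMan) of BCL2 transcript, normalised to three housekeeping genes, after 48 h chemical exposure of HepaRG cells; 8-point half-log series, top 100 uM, 0.5% DMSO vehicle. Gain or loss of signal fitted relative to DMSO baseline.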
# [12] = read-out: Bcl-2 (BID) gene, BID (gene 637); assay: LTEA_HepaRG_BID: Life Technologies and Expression Analysis (LTEA) Assay for Bcl-2 (BID) gene using HepaRG (AID 2283476)
# How it was run: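 HepaRG, 48 h exposure, 8-pt half-log series, top 100 uM, 0.5% DMSO vehicle, duplicates. Readout: BID mRNA by TaqMan qRT-PCR; housekeeping-normalized; bidirectional curve fit vs DMSO baseline.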
# Caspase-3 (Homo sapiens) = Caspase-3 (Homo sapiens) (UniProt P42574); assay: LTEA_HepaRG_CASP3: Life Technologies and Expression Analysis (LTEA) Assay for cysteine-aspartic acid protease (CASP3) using HepaRG (AID 2283477)
# How it was run: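 HepaRG, 48 h exposure, 8 conc. (top 100 uM, half-log steps, duplicate), 0.5% DMSO vehicle; qRT-PCR of CASP3 transcript, housekeeping-normalised (ACTB/GAPDH/POLR2A); bidirectional curve fit vs DMSO baseline.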
# [13] = read-out: Cytochrome P450 (CYP24A1), CYP24A1 (gene 1591); assay: LTEA_HepaRG_CYP24A1: Life Technologies and Expression Analysis (LTEA) Assay for Cytochrome P450 (CYP24A1) using HepaRG (AID 2283478)
# How it was run: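 qRT-PCR read-out: CYP24A1 transcript levels normalized to three housekeeping genes, bidirectional curve fits against 0.5% DMSO baseline. Human HepaRG cells treated 48 h with chemicals at eight concentrations from 100 uM in half-log steps.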
# [14] = read-out: Cytochrome P450 (CYP1A2), CYP1A2 (gene 1544); assay: LTEA_HepaRG_CYP1A2: Life Technologies and Expression Analysis (LTEA) Assay for Cytochrome P450 (CYP1A2) using HepaRG (AID 2283479)
# How it was run: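 HepaRG, 48 h exposure, top 100 uM, half-log 8-pt, 0.5% DMSO vehicle, duplicates. Readout: TaqMan qRT-PCR of CYP1A2 mRNA, housekeeping-normalized (ACTB/GAPDH/POLR2A). Gain/loss fit relative to DMSO baseline.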
# [15] = read-out: cysteine-aspartic acid protease (CASP8), CASP8 (gene 841); assay: LTEA_HepaRG_CASP8: Life Technologies and Expression Analysis (LTEA) Assay for cysteine-aspartic acid protease (CASP8) using HepaRG (AID 2283480)
# How it was run: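 Concentration-response in duplicate up to 100 uM (half-log steps, 0.5% DMSO) on differentiated HepaRG cultures for 48 h. Expression change of CASP8 mRNA is determined by TaqMan qRT-PCR with housekeeping-gene normalization.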
# [16] = read-out: Cytochrome P450 (CYP2B6), CYP2B6 (gene 1555); assay: LTEA_HepaRG_CYP2B6: Life Technologies and Expression Analysis (LTEA) Assay for Cytochrome P450 (CYP2B6) using HepaRG (AID 2283481)
# How it was run: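 Read-out is CYP2B6 mRNA by TaqMan qRT-PCR, normalized to three housekeeping genes and fitted bidirectionally against 0.5% DMSO baseline. Human HepaRG cells received test chemicals for 48 h, top concentration 100 uM, half-log dilutions.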
# [17] = read-out: Alpha-fetoprotein (AFP) gene, AFP (gene 174); assay: LTEA_HepaRG_AFP: Life Technologies and Expression Analysis (LTEA) Assay for Alpha-fetoprotein (AFP) gene using HepaRG (AID 2283472)
# How it was run: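 qRT-PCR (Fluidigm TaqMan) readout of AFP transcript, normalized to three housekeeping genes, fitted bidirectionally against 0.5% DMSO baseline. HepaRG cells received chemicals for 48 h in serum-free induction medium, top concentration 100 uM, half-log steps.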
# Chain of Caspase-3 (Homo sapiens) (P42574 whole entry, looked up): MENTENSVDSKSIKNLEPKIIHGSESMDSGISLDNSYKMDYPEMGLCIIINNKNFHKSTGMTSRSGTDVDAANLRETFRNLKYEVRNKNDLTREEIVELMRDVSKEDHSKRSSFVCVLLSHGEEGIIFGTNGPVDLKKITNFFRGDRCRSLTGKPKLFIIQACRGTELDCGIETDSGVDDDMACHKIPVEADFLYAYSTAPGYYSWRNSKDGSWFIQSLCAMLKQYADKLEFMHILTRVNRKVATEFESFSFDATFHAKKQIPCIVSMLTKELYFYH
# Chain of Broad substrate specificity ATP-binding cassette transporter ABCG2 (Homo sapiens) (Q9UNQ0 whole entry, looked up): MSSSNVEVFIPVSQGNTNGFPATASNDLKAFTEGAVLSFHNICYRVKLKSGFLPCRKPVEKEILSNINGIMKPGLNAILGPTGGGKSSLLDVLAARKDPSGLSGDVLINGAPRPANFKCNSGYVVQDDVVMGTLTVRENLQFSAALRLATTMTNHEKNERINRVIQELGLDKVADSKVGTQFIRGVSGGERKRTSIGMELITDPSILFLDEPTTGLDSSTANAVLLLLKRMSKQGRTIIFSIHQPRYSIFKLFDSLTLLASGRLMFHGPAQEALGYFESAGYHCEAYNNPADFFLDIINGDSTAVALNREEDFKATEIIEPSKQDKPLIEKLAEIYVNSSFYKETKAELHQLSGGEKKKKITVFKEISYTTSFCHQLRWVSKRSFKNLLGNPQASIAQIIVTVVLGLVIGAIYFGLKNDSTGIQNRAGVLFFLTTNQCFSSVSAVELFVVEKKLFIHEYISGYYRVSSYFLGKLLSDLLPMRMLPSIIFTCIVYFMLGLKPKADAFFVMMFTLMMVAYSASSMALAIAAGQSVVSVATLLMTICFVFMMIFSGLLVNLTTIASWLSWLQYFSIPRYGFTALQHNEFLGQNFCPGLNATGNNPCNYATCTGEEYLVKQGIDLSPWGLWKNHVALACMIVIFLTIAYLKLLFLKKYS
# Chain of Apoptosis regulator Bcl-2 (Homo sapiens) (P10415 whole entry, looked up): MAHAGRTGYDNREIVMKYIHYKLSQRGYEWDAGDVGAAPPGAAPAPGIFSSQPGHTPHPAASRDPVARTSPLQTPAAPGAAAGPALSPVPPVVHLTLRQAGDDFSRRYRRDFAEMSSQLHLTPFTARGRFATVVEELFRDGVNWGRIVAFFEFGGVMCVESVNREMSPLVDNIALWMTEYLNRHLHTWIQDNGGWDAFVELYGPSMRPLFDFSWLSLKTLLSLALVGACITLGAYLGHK
structure (smiles),measurement,setting,value
CCCCCCCCCCCO,outcome,[1],inactive
same,outcome,[2],inactive
same,outcome,[3],inactive
same,outcome,[4],inactive
same,outcome,[5],inactive
same,outcome,[6],inactive
same,outcome,[7],inactive
same,outcome,[8],inactive
same,outcome,[9],inactive
same,outcome,BCL2L11 (gene 10018),inactive
same,outcome,[10],inactive
same,outcome,[11],inactive
same,outcome,[12],inactive
same,outcome,Caspase-3 (Homo sapiens),inactive
same,outcome,[13],inactive
same,outcome,[14],inactive
same,outcome,[15],inactive
same,outcome,[16],inactive
CCCCCCCCCCCCO,outcome,[1],inactive
same,outcome,[2],inactive
same,outcome,[3],inactive
same,outcome,[4],inactive
same,outcome,[5],inactive
same,outcome,[6],inactive
same,outcome,[7],inactive
same,outcome,[8],inactive
same,outcome,[9],inactive
same,outcome,BCL2L11 (gene 10018),inactive
same,outcome,[10],inactive
same,outcome,[11],inactive
same,outcome,[12],inactive
same,outcome,Caspase-3 (Homo sapiens),inactive
same,outcome,[13],inactive
same,outcome,[14],inactive
same,outcome,[15],inactive
same,outcome,[16],inactive
CCCCCCCCN(C)CCCCCCCC,outcome,[1],inactive
same,outcome,[2],inactive
same,outcome,[3],inactive
same,outcome,[4],inactive
same,outcome,[5],inactive
same,outcome,[6],inactive
same,outcome,[7],inactive
same,outcome,[8],inactive
same,outcome,[9],inactive
same,outcome,BCL2L11 (gene 10018),inactive
same,outcome,[10],inactive
same,outcome,[11],inactive
same,outcome,[12],inactive
same,outcome,Caspase-3 (Homo sapiens),inactive
same,outcome,[14],inactive
same,outcome,[15],inactive
same,outcome,[16],inactive
NCc1cccc(C2CCN(C(=O)c3ccc(C#Cc4ccccc4F)o3)CC2)c1,outcome,[1],inactive
same,AC50,[2],78 µM (active)
same,AC50,[3],90.6 µM (active)
same,outcome,[4],inactive
same,outcome,[5],inactive
same,AC50,[6],46.2 µM (active)
same,outcome,[7],inactive
same,outcome,[8],inactive
same,AC50,BCL2L11 (gene 10018),83.1 µM (active)
same,AC50,[10],80.5 µM (active)
same,outcome,[11],inactive
same,AC50,[12],79.9 µM (active)
same,outcome,Caspase-3 (Homo sapiens),inactive
same,outcome,[13],inactive
same,AC50,[14],90 µM (active)
same,AC50,[15],78 µM (active)
same,AC50,[16],83 µM (active)
O=C(O)Cc1cc(I)c(Oc2ccc(O)c(I)c2)c(I)c1,outcome,[1],inactive
same,AC50,[2],20.2 µM (active)
same,outcome,[3],inactive
same,AC50,[4],73.1 µM (active)
same,outcome,[5],inactive
same,AC50,[6],76.9 µM (active)
same,outcome,[7],inactive
same,AC50,[8],87.2 µM (active)
same,AC50,[17],74.7 µM (active)
same,outcome,BCL2L11 (gene 10018),inactive
same,AC50,[10],84.9 µM (active)
same,AC50,[11],84 µM (active)
same,outcome,[12],inactive
same,outcome,Caspase-3 (Homo sapiens),inactive
same,outcome,[13],inactive
same,AC50,[14],2.37 µM (active)
same,outcome,[15],inactive
same,AC50,[16],93.8 µM (active)
CC/C(=C(/CC)c1ccc(O)cc1)c1ccc(O)cc1,outcome,[1],inactive
same,outcome,[2],inactive
same,AC50,[3],78 µM (active)
same,AC50,[4],50 µM (active)
same,AC50,[5],50 µM (active)
same,outcome,[6],inactive
same,outcome,[7],inactive
same,outcome,[8],inactive
same,AC50,[9],94.1 µM (active)
same,AC50,BCL2L11 (gene 10018),88.8 µM (active)
same,AC50,[10],50 µM (active)
same,outcome,[11],inactive
same,outcome,[12],inactive
same,AC50,Caspase-3 (Homo sapiens),93 µM (active)
same,outcome,[13],inactive
same,AC50,[15],93.2 µM (active)
same,AC50,[16],82.4 µM (active)
